The nature of test [1]: qHTS assay to identify small molecule agonists of the vitamin D receptor (VDR) signaling pathway - cell viability counter screen (AID 743224). Also: series mostly up to about 63 µM; nearly all actives have a fitted effect of over 50% in size. The method in brief:
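Here cell health was gauged by luminescent ATP detection (CellTiter-Glo, 30 min RT) in VDR-bla cells that had been incubated with test compounds for 16 h at 37C and 5% CO2.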
(In general: In qHTS, concentration-response curves come from the screen itself.)

Test [2] in a line: qHTS assay to identify small molecule antagonists of the vitamin D receptor (VDR) signaling pathway - cell viability counter screen (AID 743225). Also: nearly all actives have a fitted effect of over 50% in size. A digest of the protocol: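 VDR-UAS-bla HEK 293T cells were plated and incubated 4 h at 37C, then dosed with compound plus 3 nM (final) 1-alpha,25-dihydroxyvitamin D3 for 16 h. After the 2 h beta-lactamase read, viability in the same wells was read as CellTiter-Glo luminescence after 30 min at room temperature.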

Test [3] in a line: qHTS assay to identify small molecule agonists of the NFkB signaling pathway (AID 1159509; active = well fitted curve in the direction sought with a large enough effect in the signal ratio in the repeat runs, not every such curve was filed as active; the % refers to the signal ratio; also: series mostly up to about 61 µM). The method in brief:
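After overnight attachment, reporter cells received test compounds, DMSO or positive controls and were incubated 5 hr at 37 C. FRET substrate was then added for 1.5 hr at room temperature before dual-emission fluorescence reading.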

A short description of test [4]: qHTS assay to identify small molecule agonists of the endoplasmic reticulum stress response signaling pathway - cell viability counter screen (AID 1159517; calls by dose curve;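 also: HeLa cells carrying an ER stress response element beta-lactamase reporter; series mostly up to about 61 µM; nearly all actives have a fitted effect of over 50% in size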). The method in brief: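 Luminescence readout: CellTiter-Glo, 30 min RT, same wells as the ESRE-bla reporter read. HeLa ESRE-bla, 1,500 cells/well, o/n 37 C; cpd 5 hr 37 C/5% CO2.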
In test [5] the target is Nuclear receptor ROR-gamma (Homo sapiens) (UniProt P51449). The experiment in a line: qHTS assay to identify small molecule antagonists of the retinoid-related orphan receptor gamma (ROR-gamma) signaling pathway (AID 1159521; also: nearly all actives have a fitted effect of over 50% in size; also: potency is read from the fitted curve at half-maximal effect). A digest of the protocol: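 Tet-on ROR-gamma CHO cells with ROR response element-luciferase reporter; compounds added 2 hr before 1 uM doxycycline induction, then 16 hr at 37 C. Antagonism scored as decreased ONE-Glo luminescence.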

Test [6] is described as follows: qHTS assay to identify small molecule agonists of the AP-1 signaling pathway - cell viability counter screen (AID 1159525; calls by dose curve; also: nearly all actives have a fitted effect of over 55% in size). A digest of the protocol: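 ME-180 AP-1-bla, 2500 cells/well, Opti-MEM + 0.5% dialyzed FBS; overnight 37 °C; cpd 15-pt titration, 5 h 37 °C; CellTiter-Glo 30 min RT; luminescence read; normalised to TOAB and DMSO controls.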
Test [7] can be described thus: qHTS assay to identify small molecule agonists of the AP-1 signaling pathway (AID 1159526; calls by dose curve).
Test [8] deals with Retinoic acid receptor RXR-alpha (Homo sapiens) (UniProt P19793). In words: qHTS assay to identify small molecule agonists of the RXR signaling pathway (AID 1159527; calls by dose curve; also: nearly all actives have a fitted effect of over 35% in size). The method in brief:
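GeneBLAzer RXR-alpha-UAS-bla HEK 293T cells in 2% charcoal-stripped FBS medium were exposed to compounds for 16 hr at 37 C in agonist mode. Beta-lactamase reporter read as 460/530 nm FRET ratio after 2 hr substrate loading.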

Test [9] is described as follows: qHTS assay to identify small molecule agonists of the RXR signaling pathway - cell viability counter screen (AID 1159529). A digest of the protocol:
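RXR-alpha-UAS-bla HEK 293T cells in medium with 2% charcoal-stripped FBS were pre-incubated 5 hr, then compound-treated 16 hr at 37 C. Viability was read by CellTiter-Glo luminescence in the same wells as the beta-lactamase assay, with tetraoctyl ammonium bromide as positive control.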

The nature of test [10]: qHTS assay to identify small molecule antagonists of the retinoid acid receptor (RAR) signaling pathway - cell viability counter screen (AID 1159551). Also: nearly all actives have a fitted effect of over 35% in size. The method in brief:
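Seed C3RL4 cells; next day add compound, then retinol to 1 uM final; incubate 6 h at 37 C; add CellTiter-Glo; read luminescence after 30 min at RT.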

The nature of test [11]: qHTS assay to identify small molecule antagonists of the retinoic acid receptor (RAR) signaling pathway (AID 1159552; also: nearly all actives have a fitted effect of over 50% in size; also: potency is read from the fitted curve at half-maximal effect). The method in brief: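 Retinol signaling pathway inhibitors screened in C3RL4 RARE-luciferase reporter cells seeded overnight at 37 C, then compounds added with 1 uM (final) retinol as pathway substrate. After 6 hr at 37 C, luciferase luminescence read after 30 min at room temperature.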

Test [12] is described as follows: qHTS assay to identify small molecule agonists of the endoplasmic reticulum stress response signaling pathway (AID 1159516; active = well fitted activation curve with a large enough effect in the signal ratio in the repeat runs, not every such curve was filed as active; the % refers to the signal ratio). A digest of the protocol: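 Reporter HeLa cells (ESRE-beta-lactamase) underwent 5 hr compound incubation at 37 C and 5% CO2 in quantitative HTS format. Detection followed 2 hr of FRET substrate loading at room temperature.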
Test [13] is described as follows: qHTS assay to identify small molecule antagonists of the estrogen related receptor (ERR) signaling pathway - cell viability counter screen (AID 1224818).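 Also: series mostly up to about 46 µM; viability measured after 17.5 h of compound exposure.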 The method in brief: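 In the same ERR cell assay, compound-treated wells (17.5 h, 37 C) were multiplexed with a fluorogenic viability reagent, CellTiter-Fluor, read after 30 min to flag cytotoxic substances.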

Test [14] can be described thus: qHTS assay to identify small molecule antagonists of the estrogen related receptor signaling pathway with the pleiotropic PPARgamma coactivator (PGC) cell viability counter screen (AID 1224822; also: series mostly up to about 46 µM). The method in brief:
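Compounds in DMSO, with positive and negative controls, were applied to PGC/ERR cells (2,000/well) and left 17.5 h at 37 C before CellTiter-Fluor detection.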

A short description of test [15]: qHTS assay to identify small molecule antagonists of the estrogen related receptor (ERR) signaling pathway (AID 1224819). A digest of the protocol: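 qHTS in ERR cells, 2,000/well, 1536 format. Cpd (DMSO) added after 6 h settle, 18 h 37 C. One-Glo luminescence, 30 min RT.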
Test [16] is described as follows: qHTS assay to identify small molecule agonists of the estrogen related receptor (ERR) signaling pathway (AID 1224820). A digest of the protocol:
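Quantitative HTS of the LOPAC library used NTP ERR reporter cells treated 18 h at 37 C. Signal is luminescence after One-Glo addition and a 30 min room-temperature incubation.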

Test [17] relates to estrogen-related receptor alpha (ERRalpha) with PGC-1alpha coactivator, human. In words: qHTS assay to identify small molecule antagonists of the estrogen related receptor signaling pathway with the pleiotropic PPARgamma coactivator (PGC) (AID 1224821; calls by dose curve). The method in brief: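 Quantitative HTS for antagonism: PGC/ERR cells received compounds after 6 h attachment and were incubated 18 h at 37 C, with luminescence (One-Glo) as the endpoint.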

Test [18] in a line: qHTS assay to identify small molecule agonists of the retinoic acid receptor (RAR) signaling pathway (AID 1159553). A digest of the protocol: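 Activation of retinol signaling was monitored via a RARE luciferase reporter in C3RL4 cells. After 6 hr compound treatment at 37 C, detection reagent was added for 30 min at room temperature before luminescence reading.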
Test [19] is described as follows: qHTS assay to identify small molecule antagonists of the retinoid-related orphan receptor gamma (ROR-gamma) signaling pathway - cell viability counter screen (AID 1159520). Also: nearly all actives have a fitted effect of over 50% in size. The method in brief: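 Tet-on ROR gamma CHO cells (1,000/well) were plated 4 hr, given compounds in DMSO for 2 hr at 37 C, then induced with 1 uM final doxycycline for 16 hr. Viability was read as ATP by CellTiter-Glo luminescence after 30 min.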

Several values for one entry are separate records, joined by “and”; a condition that tells them apart may be missing. Equal values may be shown once. Inconclusive results are not listed. Some compounds were tested as several samples or in several runs, with calls that do not always agree. Activity calls are given as the source filed them. Unless noted, calls follow the shape of the dose curve; as a rule, active = well fitted curve in the direction sought with a large enough effect in the repeat runs; inconclusive = weak or mixed curves; inactive = no such curve, though single readings can be large; an effect the other way counts as inactive or inconclusive.

Retinoic acid receptor RXR-alpha (Homo sapiens), sequence (P19793 whole entry, looked up): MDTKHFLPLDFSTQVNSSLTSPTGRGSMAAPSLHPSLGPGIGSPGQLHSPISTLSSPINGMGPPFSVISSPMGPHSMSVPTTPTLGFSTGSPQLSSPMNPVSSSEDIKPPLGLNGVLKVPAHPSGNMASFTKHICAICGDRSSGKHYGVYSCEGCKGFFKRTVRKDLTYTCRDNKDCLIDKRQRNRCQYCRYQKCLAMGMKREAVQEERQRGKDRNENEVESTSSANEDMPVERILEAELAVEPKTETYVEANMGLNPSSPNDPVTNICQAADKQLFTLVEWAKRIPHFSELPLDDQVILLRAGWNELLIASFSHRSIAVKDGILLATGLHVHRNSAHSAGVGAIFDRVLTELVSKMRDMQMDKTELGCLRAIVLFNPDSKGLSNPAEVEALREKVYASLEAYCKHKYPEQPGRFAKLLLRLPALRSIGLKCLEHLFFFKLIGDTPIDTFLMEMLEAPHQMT

In the case of `COc1ccc(C(=O)c2ccccc2)c(O)c1`, the Potency result in test [1], in test [4], in test [5], in test [7], in [8] and in [9] was “inactive” throughout. Moreover, the Potency entry in test [11] was “inactive”. The molecule was classed as inactive in test [2], in test [3], in [6] and in [10].
`CC1=NN(c2ccccc2)C(=O)C1`: the Potency entry in test [1], in test [4], in test [5], in [7], in test [9] and in test [11] was “inactive” each time. Besides, the call in [2], in test [3], in test [6] and in test [10] was inactive.
For the molecule `N[C@@H](Cc1c[nH]c2ccc(O)cc12)C(=O)O`, the Potency result in [1], in test [4], in [5], in test [7], in [9] and in [11] was “inactive” throughout. Further, the result in [2], in test [3], in test [12], in [6], in test [10] and in test [13] was inactive. Further, the outcome in test [14] was inactive.
For the molecule `CCOC(=O)C(C)(C)Oc1ccc(Cl)cc1`, the Potency result in test [1], in test [4], in [5], in test [7], in test [9] and in test [15] was “inactive” in each case. Also, the molecule was classed as inactive in test [2], in [3], in test [12], in [6], in test [10] and in test [13]. Moreover, the molecule was classed as inactive in test [16], in test [17] and in test [14].
Regarding `C[C@]12C[C@H](O)[C@H]3[C@@H](CCC4=CC(=O)CC[C@@]43C)[C@@H]1CC[C@@H]2C(=O)CO`, the Potency result in test [1], in test [4], in [7], in test [9], in test [11] and in [18] was “inactive” in each case. In addition, the result in test [2], in test [3], in [6], in test [10], in test [13] and in test [14] was inactive. Besides, in test [5], the Potency is 48.6 µM (active) and inactive.
For `NCCNc1cccc2ccccc12`, the Potency result in [1], in test [4], in [7], in test [8] and in test [9] was “inactive” in each case. The outcome in test [2], in test [3], in test [12], in test [6] and in test [10] was inactive. Also, the Potency in [11] is 30.6 µM (active) and 23.7 µM (active).
As for `CC(C)(C)NCC(O)c1ccc(O)c(CO)c1` (stereo not drawn), the Potency result in test [1], in test [4], in test [5], in test [7], in [8] and in test [9] was “inactive” each time. The Potency entry in [11] and in test [18] was “inactive” each time. Further, the call in test [2], in test [3], in test [6], in test [10], in [13] and in test [14] was inactive.
As for `CC(C)Cc1ccc(C(C)C(=O)O)cc1` (stereo not drawn), the result in test [3], in [6], in test [10], in test [13], in test [16] and in test [17] was inactive. In addition, the call in test [14] was inactive. In addition, the Potency result in [4], in [5], in [7], in [8], in test [9] and in test [11] was “inactive” throughout. In addition, the Potency result in [18] and in test [15] was “inactive” each time.
`CC(C)=CCC/C(C)=C/CO`: the Potency entry in test [1], in test [4], in [5], in test [7] and in test [9] was “inactive” throughout. Further, the call in test [2], in test [19], in [6] and in test [10] was inactive.
`CCCCCCCC(=O)OCC(O)CO` (stereo not drawn): the Potency result in test [1], in test [4], in [5], in [7], in [8] and in test [9] was “inactive” in each case. For the same molecule, the Potency result in test [11] and in test [18] was “inactive” throughout. Besides, the result in test [2], in [3], in [6] and in [10] was inactive.
`C#C[C@]1(O)CC[C@H]2[C@@H]3CCC4=CC(=O)CC[C@@H]4[C@H]3CC[C@@]21CC`: the Potency entry in [1], in [4], in [7] and in [9] was “inactive” throughout. For the same molecule, the result in test [2], in [3], in test [12], in [6] and in test [10] was inactive. Moreover, the Potency in test [5] was 48.6 µM (active) and inactive.

These data come from PubChem BioAssay (Tox21).
